Records with an inconclusive call do not appear. Entries that show only a call come without a potency. Calls of active or inactive are those of the source. Calls follow the shape of the dose curve; as a rule, active = well fitted inhibition curve with a large enough effect; inconclusive = small, poorly fitted or top-dose-only effect; inactive = no such curve, though single readings can be large or run the other way.
Assay: qHTS for Inhibitors of the Aldehyde Dehydrogenase Family (ALDH1A2, ALDH1A3, ALDH2, ALDH3A1) (AID 2061307); also: nearly all actives have a fitted effect of over 50% in size; as to potency: test system not described further here
Conditions: ALDH inhibition qHTS; series mostly up to 50.3 µM
Potency is read from the fitted curve at half-maximal effect.

SMILES	Potency
COc1ccccc1CN1CCC(N(CCc2ccccc2)Cc2ccccc2)CC1	inactive
COc1ccc(NC(=O)C2CCN(c3ccc(Sc4ccc(C)cc4)nn3)CC2)cc1	inactive
NNC(=O)c1ccc2ccccc2n1	inactive
C=CCOc1c(Cl)cc(CNc2ccc(N(C)C)cc2)cc1OC	0.449 µM (active)
O=C(O)c1csc(-n2[nH]c(-c3c(F)cccc3F)cc2=O)n1	inactive
O=C(Nc1ccccc1C(=O)Nc1cccc(C(F)(F)F)c1)c1cccc([N+](=O)[O-])c1	3.55 µM (active)
Cc1ccccc1CN1CCN(Cc2ccc3ccccc3n2)CC1CCO (stereo not given)	3.18 µM (active)
Nc1nc2c(s1)C(c1ccc(F)cc1Cl)CC(=O)N2 (stereo not given)	4 µM (active)
Cc1cc(NS(=O)(=O)c2ccc(NCCc3ccc(Cl)c(Cl)c3)cc2)no1	2.83 µM (active)
CC(C)(C)NC(=O)c1ccc(NC(=O)c2cn(-c3ccccc3)nc2-c2cccnc2)cc1	inactive
COc1cc2ccccc2cc1C(=O)NC(=S)Nc1cccc(C(=O)O)c1	4.49 µM (active)
N[C@@H](CCC(=O)O)C(=O)Nc1cccc(-c2nn3c(=O)cc(N4CCNCC4)nc3s2)c1	inactive
O=C(Nc1ncc(CN2CCCCC2)s1)c1ccc(-c2cccc([N+](=O)[O-])c2)o1	11.3 µM (active)
Cc1ccc(S(=O)(=O)Nc2ccc(O)c3ccccc23)c(C)c1	14.2 µM (active)
O=C(NC1CCCN(Cc2ccccc2)C1)c1ccc(-c2cccc([N+](=O)[O-])c2)o1 (stereo not given)	14.1 µM (active)
COc1cccc(N2CCN(c3ncnc4c3c(-c3ccccc3)cn4-c3cccc(C(F)(F)F)c3)CC2)c1	inactive
Cc1c2c(=O)n(-c3ccccc3)[nH]c2cc(=O)n1Cc1ccco1	22.5 µM (active)
CC1=C[C@@H](CNC(C)C)[C@H](C(C)C)C[C@H]1Cc1nnc(-c2ccncc2)o1	inactive
O=C(O)c1cccc(Nc2ncnc3sccc23)c1	inactive
Cc1nc(SCCc2nc3ccccc3[nH]2)c2oc3ccccc3c2n1	inactive

SMILES	Potency
CCN(CC)C(=O)c1ccc(S(=O)(=O)N2CCC(c3nc4ccccc4s3)CC2)cc1	inactive
CCn1c(C(=O)NCCc2ccc(OC)cc2)cc2sccc21	2.01 µM (active)
O=C(O)c1cccc(COc2cccc([N+](=O)[O-])c2)c1	0.269 µM (active)
CC(C)(C)OC(=O)NC1CCN(c2nc(Br)cs2)CC1	inactive
Cc1cccc(Nc2nc(-c3ccccc3)c3cc(Cl)ccc3n2)c1	12.6 µM (active)
O=C(Nc1ccc2oc(-c3cccnc3)nc2c1)c1ccc(-c2ccccc2)o1	inactive
NS(=O)(=O)c1ccc(Cc2cn(-c3nc(C(=O)O)cs3)c3ccccc23)cc1	inactive
Cc1ccc2c(CC(=O)Nc3c(C(=O)c4ccc(F)cc4)oc4ccccc34)coc2c1C	inactive
NCC(=O)Nc1cccc(-c2nn3c(=O)cc(N4CCNCC4)nc3s2)c1	inactive
Cc1ccc(NC(=O)c2cnc3cc(C)ccn3c2=O)c(C)c1	inactive
COC(=O)c1ccc2c(c1)CCN2C(=O)c1cnn(-c2ccccc2)c1	inactive
CC(=O)c1cccc(Nc2cc(C)nc3nc(-c4ccccc4C)nn23)c1	inactive
O=C(CSc1nc2ncccc2c(=O)n1-c1ccccc1)Nc1ccccc1	inactive
CC(C)c1ccc(-c2cc(-c3nn(-c4nc(C(=O)O)cs4)c(CC4CC4)c3Cc3ccc(S(N)(=O)=O)cc3)ccc2F)cc1	1.12 µM (active)
COc1ccc(-n2c(C)c(C(C)=O)c3cc(OC(=O)c4ccco4)ccc32)cc1	inactive
COc1cccc(N2CCN(C(=O)CCCCCn3c(=O)[nH]c4ccccc4c3=O)CC2)c1	inactive
O=C(c1cnc(N2CCCCC2)c2ccccc12)N1CCN(c2ccccc2)CC1	inactive
O=C1C=CC(=O)N1c1ccc(N2CCOCC2)cc1	1.13 µM (active)
Cc1ccc(C)n1-c1ccccc1C(=O)O	inactive
CS(=O)(=O)c1nc(-c2ccc(Br)cc2)cs1	inactive

Reference: PubChem BioAssay (NCATS)
